Our source for the Potency values is PubChem BioAssay AID602366 (National Center for Advancing Translational Sciences (NCATS), 2012).

Molecules are shown by their SMILES. Records with an inconclusive call do not appear. The source made the active and inactive calls. The call rests on the fitted dose curve; in most records, active means well fitted inhibition curve with a large enough effect; inconclusive means small, poorly fitted or top-dose-only effect; inactive means flat fitted curve, though single readings scatter.

The test is described as follows: qHTS Assay for Inhibitors of Bacillus subtilis Sfp phosphopantetheinyl transferase (PPTase): SAR in B subtilis HM489. The settings on record: B. subtilis HM489 whole-cell Sfp-dependent phenotype; series mostly up to 114 µM. From the text: The covalent attachment of a phosphopantetheinyl (4'-PP) arm to a variety of synthases and other proteins is a key posttranslational protein modification. The 4'-PP is installed on the proteins post-translationally from coenzyme A (CoA) on a conserved serine residue by action of phosphopantetheinyl transferase (PPTase) enzymes. Phosphopantetheinylation is essential for synthase activity, and removal of the PPTase gene precludes natural product synthesis in microorganisms, or in the case of fatty acid biosynthesis, renders the organism unviable. PPTase enzymes belong to a distinct structural superfamily. Within bacteria, these enzymes are grouped into two classes based upon primary structure, the AcpS-Type and Sfp-Type PPTases.
Sfp-type PPTases, corresponding to an activator of surfactin production in Bacillus subtilis, are responsible for modifying type I polyketide and nonribosomal peptide synthases of prokaryotes. Sfp-type PPTases are responsible for the activation of a variety of pathogen-associated virulence factors. Among these compounds are toxins such as mycolactone from Mycobacterium ulcerans, siderophores such as vibriobactin from Vibrio cholerae or mycobactin from Mycobacterium tuberculosis, as well as the mycolic acids which form the waxy cell wall of Mycobacteria. The biosyntheses of these natural products are considered attractive targets for drug design.
In search of small molecule Sfp-PPTase inhibitors, a fluorescence quenching assay was developed for detection of Bacillus subtilis Sfp-PPTase enzymatic activity in a miniaturized high-throughput format. The consensus ybbr acceptor peptide […] was N-terminally labeled with Black Hole Quencher-2 (BHQ-2) and used in combination with rhodamine-labeled coenzyme A as a co-substrate.
Phosphopantetheinyl transfer is a process essential to cellular viability and maintenance. Cellular permeable and stable compounds acting as PPTase inhibitors are anticipated to be antimicrobial agents in organisms with complimenting genotypes. […] This experiment evaluated a series of test compounds for antimicrobial activity with B. subtilis HM489 (genotype: acpS- and sfp+), a strain that contains a targeted lesion in the acpS locus and thus requires a functional Sfp gene product for viability. [Mootz HD, 2001] This strain is expected to be sensitized to cell-permeable Sfp inhibitors.
NIH Chemical Genomics Center [NCGC]
NIH Molecular Libraries Probe Centers Network [MLPCN]
Assay Submitter (PI): Michale Burkart, University of California, San Diego
Bacillus subtilis HM489 is maintained on lysogeny broth (LB) solidified by the addition of 1.5% w/v agar. Single colonies were used to LB medium (2 mL) and shaken overnight at 30 deg C. In the morning, this culture (100 uL) was used to seed a fresh LB medium (10 mL) and was shaken at 30 deg C until the culture OD600 reached 0.5. This culture was diluted 1:100 in fresh LB medium to provide the inoculum below.
Bacterial susceptibility.
LB medium (2 uL) is dispensed into wells of a sterile white 1536-well plate. Test compounds (23 nL) prepared as serial dilutions in DMSO are added to the plate by pintool transfer. Innoculum (2 uL) is added; the plates are covered with a vented Kalypsys assay lid and incubated at 30 deg C. After 5 h, Bac-Titer Glo (4 uL; Promega Corp, Madison, WI) is added to the plates. They are incubated 10 minutes at room temperature and then the luminescence detected in a ViewLux multimodal plate reader.
A general note: In qHTS, concentration-response curves come from the screen itself.
For the compound `Cc1cc(C)nc(NC(=S)N2CC3CN(c4ccc(Cl)cc4C(F)(F)F)CC3C2)c1` (centres undefined), the Potency is 9.37 µM (active).

For the compound `FC(F)(F)c1cccc(N2CCN(C(=S)Nc3cc(C(F)(F)F)ccn3)CC2)c1`, the Potency is 10.5 µM (active).

Regarding `Cc1cc(C)nc(NC(=S)N2CCN(c3cc(Br)cc(C(F)(F)F)c3)CC2)c1`, the Potency was 4.69 µM (active).

`Cc1ccnc(NC(=S)N[C@@H]2CCN(c3cccc(C(F)(F)F)c3)C2)c1`: the Potency was 29.6 µM (active).

`COc1ccnc(NC(=S)N2CCN(c3ncc(C(F)(F)F)cc3Cl)CC2)c1`: the Potency was 6.63 µM (active).

Consider `FC(F)(F)c1cc(N2CCN(C(=S)Nc3cc(Cl)ccn3)CC2)cc(C(F)(F)F)c1`, for which the Potency was 4.18 µM (active).

As for `Cc1ccnc(NC(=S)N2CCN(c3cccc(N(C)C)c3)CC2)c1`, the Potency was 46.9 µM (active).

Turning to `Cc1cc(C)nc(NC(=S)N2CCN(c3ncccc3C#N)CC2)c1`, the Potency entry is “inactive”.

Regarding `Cc1cc(C)nc(NC(=S)N2CCN(c3ccc([N+](=O)[O-])cc3Cl)CC2)c1`, the Potency was 18.7 µM (active).

For `Cc1ccnc(NC(=S)N2CC3CN(c4ncc(C(F)(F)F)cc4Cl)CC3C2)c1` (centres undefined), the Potency was 11.8 µM (active).

As for `COc1ccnc(NC(=S)N2CCN(c3ccc(Cl)cc3Cl)CC2)c1`, the Potency was 10.5 µM (active).

As to `Cc1cc(C)nc(NC(=S)N2CCN(c3ccc(Cl)c(Cl)c3)CC2)c1`, the Potency was 26.4 µM (active).

As for `Cc1ccnc(NC(=S)N2CCCc3ccc(C(F)(F)F)cc32)c1`, the Potency result is “inactive”.

Consider `Cc1ccnc(NC(=S)Nc2cccc(C(F)(F)F)c2)c1`, for which the Potency is 10.5 µM (active).

Consider `Cc1ccnc(NC(=S)N2CCCN(c3cccc(C(F)(F)F)c3)CC2)c1`, for which the Potency is 4.18 µM (active).

With `Cc1cc(C)nc(NC(=S)N2CCN(c3ccc(F)c(F)c3F)CC2)c1`, the Potency is 21 µM (active).

`Cc1ccnc(NC(=S)N2CCN(c3cc(C(F)(F)F)cc(C(F)(F)F)c3)CC2)c1`: the Potency was 11.8 µM (active).

`Cc1cc(C)nc(NC(=S)N2CCN(c3ccc(Cl)cc3Cl)CC2)c1`: the Potency was 29.6 µM (active).

On to `Cc1ccnc(NC(=S)N2CCN(c3cccc(C(F)(F)F)c3)CC2)c1`, for which the Potency was 10.5 µM (active).

For `S=C(Nc1cc(Cl)ccn1)N1CCN(c2cccc(Cl)c2Cl)CC1`, the Potency was 8.35 µM (active).

Turning to `CSC(Cc1ccc(Cl)cc1)C(=O)Nc1ccc(Cl)cc1C(=O)O` (centres undefined), the Potency is 26.4 µM (active).

`Cc1ccnc(NC(=S)N2CC3CN(c4cccc(C(F)(F)F)c4)CC3C2)c1` (centres undefined): the Potency was 5.27 µM (active).

Regarding `COc1ccnc(NC(=S)N2CCN(c3cccc(Cl)c3Cl)CC2)c1`, the Potency is 8.35 µM (active).

For `COc1cccc(NC(=S)N2CCN(c3ccc(Cl)c(Cl)c3)CC2)n1`, the Potency entry was “inactive”.
